73 molecules from ChEMBL document CHEMBL4513216, “Probing the Open Global Health Chemical Diversity Library for Multistage-Active Starting Points for Next-Generation Antimalarials” (ACS Infect Dis, 2020) can be followed below.

Hit rate of the full screen: of about 69,000 compounds, about 8,600 (12%) showed an effect of 50% or more. The list comes from a sample in which strong results are over-represented; it also holds similar structures and randomly drawn compounds.

In this assay the test system is Plasmodium berghei. Description: Screen against P. berghei liver stage (PbLuc), transformed with Luciferase, at 10uM. Conditions: tested at 10 uM. Type of assay: functional, HepG2.
On to `CCN1CC(=O)c2sc(NC(C)C)nc2C1`, for which the INHIBITION is 23.4%. Consider `COCCCN1Cc2cccc(NC(=O)c3cc(F)cc(F)c3)c2C1`, for which the INHIBITION was 45.7%. For the molecule `O=C(O)CCn1ccc2c(nnc3c(-c4ccc(F)cc4)cnn32)c1=O`, the INHIBITION is on record as 63.6%.

Consider `CC(c1cccc(Cl)c1)N(C)Cc1nc2c(cnn2C)c(=O)[nH]1` (stereo not drawn), for which the INHIBITION is listed as 15.32%.

Regarding `CC(NCc1cnc(C2CCC2)s1)c1ccccc1-n1cccn1` (stereo not drawn), the INHIBITION is given as 11.9%. With `CC(C)(O)CNC(=O)NCc1nccn1CCc1ccccc1` the figure was -4.63%; with `Cc1cccc(C)c1Nc1noc2c1CN(C(=O)c1ccnn1C)CC2`, 45.5%; with `CS(=O)(=O)NC[C@]12COC[C@H]1CN(CC1CCCC1)C2`, 6.82%.

Turning to `Cc1occc1C(=O)Nc1ccnc(OC2CCOC2)c1` (stereo not drawn), the INHIBITION worked out at 7.84%. Consider `CC(C)c1n[nH]c(C2CN(C(=O)CCn3ccccc3=O)CCO2)n1` (stereo not drawn), for which the INHIBITION is 5.97%. Then `Cc1nccn1[C@@H]1CC[C@@H](N(C)S(=O)(=O)c2cccc(F)c2)[C@H]1O`, with 16.96%. On to `O=C(OCC1CCN(c2ccccc2)C1)c1cscn1` (stereo not drawn), for which the INHIBITION stood at 51.7%. With `O=C1CC2(CCCC2)CN1CCOc1ccc(F)cc1` the figure was -144%. Then `Fc1ccc(CN2CCC(c3n[nH]c4nccnc34)CC2)cc1F`, with 35.3%.

As for `Cn1cccc1-c1nnc(C2(c3ccc4c(c3)OCO4)CCOCC2)o1`, the INHIBITION is recorded as 41.8%. With `O=C1CC(NS(=O)(=O)c2ccc(F)c(Cl)c2)CN1` (stereo not drawn), the INHIBITION is recorded as -6.67%. As for `Cc1cc(NCCNS(=O)(=O)c2cn(C)nc2C)c2ccccc2n1`, the INHIBITION was determined as -5.8%. For `CNC(=O)C1Cn2ccnc2C2(CCN(C(=O)CC3CCCC3)CC2)O1` (stereo not drawn), the INHIBITION came to -10.3%. Regarding `COc1c(CNCc2cccc(C(=O)N(C)C)c2)c(C)nn1C`, the INHIBITION came to -29.8%. With `COCCNc1nc(N2CCCC2)nc2nccnc12` the figure was 6.29%; with `CC(C)(C)n1ncc2c(=O)n(CC(=O)NCc3ccccc3)cnc21`, 84.3%; with `COc1ccc(OCCNc2cccc(C(=O)N3CCOCC3)c2)cc1`, -12.5%.

Consider `COc1cccc2c1OCC(C(=O)NCCc1nc3c(s1)CCC3)C2` (stereo not drawn), for which the INHIBITION turned out to be 40.6%. Consider `c1cnn(Cc2cn3c(n2)CN(Cc2nccs2)CC3)c1`, for which the INHIBITION is reported as 16.6%. As for `Cc1nc2[nH]cc(C(=O)N3CCCCC3c3ccc(F)cc3)c(=O)n2n1` (stereo not drawn), the INHIBITION worked out at 57.1%.

On to `CNC(=O)[C@H]1CO[C@H]2CCN(c3ncc(F)cn3)C[C@H]2C1`, for which the INHIBITION was 3.58%. Take `COCCCN1CCC(C(=O)c2cc(F)ccc2F)CC1`: the INHIBITION is 56.4%.

For `OC(CN(Cc1ccccc1)Cc1cscn1)c1cccs1` (stereo not drawn), the INHIBITION is listed as 9.72%. As for `O=C(NCC1CC1)[C@H]1CC[C@@H]2[C@@H](CCN2Cc2ccoc2)O1`, the INHIBITION amounted to 26.8%. Then `COc1cc2nc3n(c(=O)c2cc1OC)CCN(C(C)=O)CC3`, with 21%. With `Cc1ocnc1C(=O)N1CCCN(Cc2cscn2)CC1` the figure was 35.3%; with `CCc1nnc2n1CCN(C(=O)c1ccc(-c3ccco3)nc1C)C2`, 61.3%. As to `Cc1ncc(C(=O)NCCNc2ncccc2C#N)s1`, the INHIBITION is reported as -0.113%. Consider `O=C(Nc1cccnc1N1CCSCC1)c1ccc2c(c1)OCO2`, for which the INHIBITION was found to be 49.5%. `O=C(NCC1CCOCC1)[C@@H]1CC[C@@H]2[C@@H](CCN2Cc2ccncc2)O1`: the INHIBITION came to -54.7%.

For the molecule `Cc1csc(C2CCCCN2C(=O)c2cc(C(C)C)[nH]n2)n1` (stereo not drawn), the INHIBITION worked out at 70.8%.

For `COCCN1CCC2(CC1)CC(NC(=O)COC)c1ccccc1O2` (stereo not drawn), the INHIBITION was -13.4%. Regarding `CCc1nnc(CN(C)c2nc(C(C)C)nc3c2cnn3C)o1`, the INHIBITION turned out to be 53.5%. Consider `CCCn1cc(NC(=O)c2ccc(NC(=O)NC3CC3)cc2)ccc1=O`, for which the INHIBITION was -13.4%. In the case of `CCN1C(=O)[C@H]2CN(CC(C)C)C[C@H]2C12CCN(C(=O)NC(C)C)CC2`, the INHIBITION was determined as -16.9%. With `CC(C)c1cc(NC2CCN(C(=O)N3CCCC3)CC2)ncn1`, the INHIBITION was 74.7%. As to `CN(C(=O)Cc1coc(-c2ccccc2)n1)C1(C#N)CCC1`, the INHIBITION is 78.3%. Then `CCc1nnc2n1CCN(Cc1cc(Cl)c3c(c1)OCCO3)C2`, with 10.235%; and `CCCN1CCCn2c(nc(CNC(=O)N3CCCC3)cc2=O)C1`, with 49.1%; and `CN(CCNC(=O)Nc1cnn(C)c1)Cc1ccc(F)cc1`, with 49.3%. Then `Cc1cccc(NC(=O)C2CSCN2C(=O)c2cnccn2)c1C` (stereo not drawn), with 33.35%.

`CC(CNC(=O)c1ccc(Cl)cc1F)N1CCN(C)CC1` (stereo not drawn): the INHIBITION came to 25%. In the case of `CCCC1COCCN1Cc1ccc(NC(C)=O)cc1` (stereo not drawn), the INHIBITION is -30%. As for `CC(C)c1nnsc1CN1CCc2[nH]nc(-c3ccc(Cl)cc3)c2C1`, the INHIBITION was 50.1%. For `O=C1CC2(CCN(CCO)C2)CN1c1cccc(F)c1` (stereo not drawn), the INHIBITION is -9.02%. With `CCc1ncnc2c1CCN(Cc1ccc(OC)cc1)CC2`, the INHIBITION was determined as 26.7%.

As for `CN(CC(O)C1CC1)C(=O)Nc1cc(F)cc(Br)c1` (stereo not drawn), the INHIBITION worked out at -54.5%. With `CC(C)(C)c1c[nH]c([C@@H]2COCCN2C2CCC2)n1` the figure was 23%; with `Cc1nc[nH]c1-c1nccn1CCN(C)S(C)(=O)=O`, 8.86%; with `CC(=O)NCCNC(=O)c1cc(COc2ccccc2)[nH]n1`, -3.83%. Consider `O=C(c1cnco1)N1C[C@@H](O)[C@H](Oc2cccc(F)c2)C1`, for which the INHIBITION worked out at 5.11%. With `Cn1cc(CN2CCC3(CCC(C(=O)NCC4CC4)C3)CC2)cn1` (stereo not drawn), the INHIBITION was determined as 20.1%.

For `CCOC1CCN(C(=O)NCc2ccc(CN3CCOCC3)cc2)CC1`, the INHIBITION turned out to be 61.8%. For the molecule `Cc1cc(C)cc(-c2ccc(CC3(C(=O)O)CCOCC3)cc2)c1`, the INHIBITION is listed as 61.4%. `COc1nc2c(cc1C(=O)NC(C)Cc1cnccn1)CCC2` (stereo not drawn): the INHIBITION came out at -40.5%. For the molecule `Cc1ccc(C(O)CNC(=O)NCc2csc(C)n2)cc1` (stereo not drawn), the INHIBITION is -34%. With `COc1cc(CNCC(O)c2cccc(F)c2)cc2c1OCO2` (stereo not drawn), the INHIBITION is 44.1%. On to `CCC(C)C(=O)NCc1cccc(OCCN(C)C2CCOCC2)c1` (stereo not drawn), for which the INHIBITION was 39.5%. Take `NCc1ccnc(Oc2ccc(F)cc2)c1`: the INHIBITION is on record as 82.9%. On to `CC(=O)N1CCn2c(C(=O)N(C)C)cnc2C1`, for which the INHIBITION is listed as 47.8%. With `Cc1nn(C)c(C)c1-c1nc2cc(S(=O)(=O)N3CCCC3)ccc2n1C`, the INHIBITION is -28%. With `Cc1cnc(C)c(Oc2ccc(Cl)c(CN3CCCC3)c2Cl)n1`, the INHIBITION is given as 90.3%.

Turning to `CCOCCNC(=O)c1cccc(S(=O)(=O)NC[C@@H]2C[C@H](F)CN2)c1`, the INHIBITION is -3.87%. Take `CC(NC(=O)N1CCC(CC(N)=O)CC1)c1csc2ccccc12` (stereo not drawn): the INHIBITION is given as 27.7%. Consider `CN(C)C(=O)CN1CCC2(CCN(S(C)(=O)=O)CC2)C1=O`, for which the INHIBITION came to 18.6%. In the case of `CC(C)CCN1C[C@@H]2C[C@H](C(=O)NCC(C)C)[C@H](C1)O2`, the INHIBITION was 61.3%. With `O=C(c1cccnc1)N1C[C@@H](c2ccccc2)[C@@]2(CCNC2=O)C1` the figure was -0.554%; with `CN(C)C(=O)c1noc2c1CN(C(=O)CCCN1CCCCC1)CC2`, 41.5%.
